DT40 TDP1 no CPT: qHTS for Inhibitors of human tyrosyl-DNA phosphodiesterase 1 (TDP1): qHTS in cells in absence of CPT. DT40 Tdp1-/- hTDP1 cells, no CPT, ATP luminescence, 48 h. Potency, µM (doses to about 46.2 µM), for inactives: top-dose activity change, negative = growth inhibition, most hits filed as inhibitors. actives 15% (n = 420,000); note: potency is the fitted concentration of half-maximal effect; % is set by controls: 0 for no effect and ±100 for the full control effect; nearly all actives have a fitted effect of over 55% in size
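Growth of hTDP1-complemented DT40 Tdp1-knockout cells is measured by ATP luminescence after at least 48 hr compound exposure at 37 °C, with DMSO substituting for the 20 nM CPT used in the parallel screen.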
HepG2 viability: kills HepG2 cells in TGF-b inhibitor counter-screen | HepG2 CAGA-GFP viability, ATP luminescence, 18 h | Potency, µM (series often up to 46.1 µM), for inactives: top-dose activity change, negative = cytotoxicity, hits mostly cytotoxic | actives 0.76% (n = 410,000); note: potency is the fitted concentration of half-maximal effect
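CellTiter-Glo luminescence gave cytotoxicity after 18 hours at 37 degrees C. The cells were HepG2 CAGA-GFP in 1% FBS DMEM, stimulated with 500 pg/mL TGF-beta after compound addition. %Activity was normalised to no-cell wells (complete cell-killing) and DMSO (no toxicity), and curves were fitted and classified.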
TGFb SMAD3 inh: inhibitors of TGF-b signaling; HepG2 CAGA-GFP TGF-b/SMAD3 reporter, GFP fluorescence, 18 h; TGF-beta stimulated, 500 pg/mL final; Potency, µM (top dose mostly 46.1 µM), inactives show top-dose activity, negative = inhibition, usual class: inhibitors; actives 1.2% (n = 410,000); AID 588855; note: potency is the fitted concentration of half-maximal effect; % is set by controls: 0 for no effect and ±100 for the full control effect; nearly all actives have a fitted effect of over 65% in size
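First, reporter cells (HEPG2 CAGA-GFP) rested 2 h at 37 degrees C. Next, compounds were pinned in and TGF-beta added to 500 pg/mL final. After 18 h, GFP was imaged per cell and summed per well.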
TDP1 inh: blocks human tyrosyl-DNA phosphodiesterase 1; Potency, µM (doses to about 130 µM), inactives show top-dose activity change, negative = inhibition, actives largely listed as inhibitors; recombinant TDP1, AlphaScreen DNA substrate cleavage; actives 0.28% (n = 350,000); note: potency is the fitted concentration of half-maximal effect; % is set by controls: 0 for no effect and ±100 for the full control effect; nearly all actives have a fitted effect of over 40% in size
Target sequence (Q9NUW8 whole entry, looked up): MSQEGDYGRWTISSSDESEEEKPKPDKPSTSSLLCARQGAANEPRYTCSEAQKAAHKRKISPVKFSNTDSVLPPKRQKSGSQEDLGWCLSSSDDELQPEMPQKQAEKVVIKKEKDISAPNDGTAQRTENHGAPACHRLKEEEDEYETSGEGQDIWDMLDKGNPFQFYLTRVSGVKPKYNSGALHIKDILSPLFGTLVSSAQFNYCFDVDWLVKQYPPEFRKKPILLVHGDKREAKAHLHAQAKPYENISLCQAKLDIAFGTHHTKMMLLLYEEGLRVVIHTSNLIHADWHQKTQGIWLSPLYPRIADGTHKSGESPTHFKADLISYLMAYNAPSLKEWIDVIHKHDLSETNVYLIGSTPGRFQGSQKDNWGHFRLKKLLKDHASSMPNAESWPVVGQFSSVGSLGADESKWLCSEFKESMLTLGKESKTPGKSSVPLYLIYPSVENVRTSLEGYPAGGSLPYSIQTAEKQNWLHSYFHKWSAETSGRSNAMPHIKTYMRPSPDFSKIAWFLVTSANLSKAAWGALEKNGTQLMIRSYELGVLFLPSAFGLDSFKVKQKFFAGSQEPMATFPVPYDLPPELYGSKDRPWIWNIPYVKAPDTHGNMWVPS
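AlphaScreen read-out: signal falls as enzyme removes the 3' tyrosine-FITC from a 5'-biotinylated DNA oligo (15 nM, 5 min, RT). Enzyme was E. coli-made recombinant Tdp1 at 1 nM, exposed to compound for 15 min beforehand; beads 10 ug/ml, 10 min.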
IL-1B inflam inh: inhibitors of inflammasome signaling (IL-1 beta secretion) | activity change, % at 57.5 µM | THP-1 LPS/ATP IL-1B secretion, AlphaLISA, 16 h; active compounds read low | AID 743279 | actives 4.7% (n = 360,000); in the data active = activity change below about -50%; inconclusive = mostly about -30% to -49%; note: % is set by controls: 0 for no effect and ±100 for the full control effect
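THP-1 cells pretreated 1 hr with compounds (up to 57.5 uM final), then stimulated with LPS (250 ng/mL final) plus ATP (1.25 mM final); secreted IL-1B measured by AlphaLISA after 16 hr, decreased signal indicating inhibition.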
DT40 TDP1 CPT: DT40-hTDP1 cell growth loss with CPT; Potency, µM (series often up to 46.2 µM), inactives show at the top dose activity change, negative = growth inhibition, hits mostly inhibitors; chicken DT40 Tdp1-/-;hTDP1 cells + 20 nM CPT, ATP luminescence, 48 h; actives 12% (n = 420,000); AID 686979; note: potency is the fitted concentration of half-maximal effect; % is set by controls: 0 for no effect and ±100 for the full control effect; nearly all actives have a fitted effect of over 55% in size
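Chicken DT40 Tdp1-/- cells complemented with human TDP1, 400 cells/well, exposed to compounds plus 20 nM camptothecin for at least 48 h at 37 C; viability read as ATP content by CellTiter-Glo luminescence.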
* hit, by the source's call; ? = inconclusive; nt = no result given; [ ] = remark or other dose. Only some compounds are listed: those with a hit (about 18% of all), similar ones and a draw of the others. Unless noted, calls come from the whole dose curve; as a rule, active = well fitted curve in the direction sought with a large enough effect; inconclusive = small, poorly fitted or top-dose-only effect, or another doubt; inactive = no such curve, though single readings can be large; an effect the other way counts as inactive or inconclusive.

SMILES | DT40 TDP1 no CPT | HepG2 viability | TGFb SMAD3 inh | TDP1 inh | IL-1B inflam inh | DT40 TDP1 CPT
O=C(/C=C/c1ccccc1Cl)c1cccnc1 | 16.4µM* | 11.2µM* | ? | 4.6% | ? | 7.31µM*
Cc1cccc(C)c1NC(=O)CN1CCN(C(=O)CNC(=O)Cc2cccc3ccccc23)CC1 | 14.6µM* | -34.2% | -20.2% | nt | 2.7 | ?
CCN(CC(=O)Nc1c(F)cccc1F)C(=O)C1CC(=O)N(CCc2ccccc2)C1 (centres undefined) | 0.4% | -3.6% | -5.2% | nt | 27.9 | 7.2%
CC1CCN(c2ncnc3c2cnn3Cc2ccc(Cl)cc2)CC1 | 18.4µM* | -7.2% | 3.8% | -5.8% | -0.2 | 18.4µM*
COc1ccc(-c2nc(NC(=O)c3ccc(OCC(=O)Nc4ccc(F)cc4)c(OC)c3)sc2C)cc1 | 18.4µM* | -63.1% | -14.3% | 5.6% | -1.2 | ?
Cc1ccc(C)c(CN2CCCN(C(=O)Cn3ncc4c3-c3ccccc3OC4)C2)c1 | 16.4µM* | -34.4% | -11.3% | 2.9% | -12.4 | 13µM*
COc1cc2cc(CN(Cc3nnnn3Cc3ccco3)C3CCCCC3)c(=O)[nH]c2cc1OC | -23.0% | -8.8% | -4.4% | nt | 16.9 | -21.8%
Cc1ccc2nc(NC(=O)C(NS(=O)(=O)c3cccc4nsnc34)C(C)C)sc2c1 (centres undefined) | ? | 25.7% | 6.8% | 9.2% | 50.8 | 29.1µM*
CC(C)C[C@H](NC(=O)[C@H](CCC(N)=O)NC(=O)[C@H](CCCCN)NC(=O)[C@H](CCC(N)=O)NC(=O)[C@@H](N)CCC(=O)O)C(=O)N[C@@H](CCC(N)=O)C(=O)O | 7.5%[4.12 µM] | nt | nt | 4.9% | nt | -1.4%[4.12 µM]
Cc1cccc[n+]1CC(=O)Nc1ccc([N+](=O)[O-])cc1 | -8.1% | -17.6% | -11.8% | 3.3% | 4.4 | -20.5%
O=C1NN(c2ccccc2)C(=O)/C1=C/c1ccc(-c2ccc(Cl)c(C(=O)O)c2)o1 | -0.6% | -23.2% | 0.0% | 15.8µM* | 46.6 | 2.4%
C[C@H](CO)N1C[C@H](C)[C@@H](CN(C)C(=O)Nc2ccc(C(F)(F)F)cc2)Oc2c(NC(=O)CCC(F)(F)F)cccc2C1=O | ? | -1.1% | ? | -1.4% | -66.0* | ?
CCOC(=O)c1ccc(S(=O)(=O)N2CCN(C(=O)c3cccc(S(=O)(=O)N4CC(C)OC(C)C4)c3)CC2)cc1 (centres undefined) | 9.2µM* | 0.3% | -19.7% | nt | -19.9 | 16.4µM*
O=C1/C(=C/c2cccnc2)CCC/C1=C\c1cccnc1 | 2.06µM* | -98.9% | 3.98µM* | 2.6% | -106.8* | 2.06µM*
OC1CCC2Cc3ccccc3N=C12 (centres undefined) | -23.9% | nt | nt | 10.7% | nt | 7.3%
O=C1/C(=C/c2cccnc2)CC/C1=C\c1cccnc1 | ? | -13.2% | 6.8% | 5.8% | -87.2* | ?
CCOc1ccc(-n2c(=O)c3c(C)c(C)sc3n(CC(=O)N3CCC(C)CC3)c2=O)cc1 | 20.6µM* | -0.3% | -0.2% | 2.7% | nt | ?
CN(Cc1ccc(Cl)cc1)C(c1cc2ccccc2o1)c1nnnn1C(C)(C)C (centres undefined) | ? | nt | nt | nt | 0.0 | ?
Cc1nnc(N2CCC(C(=O)NC3CCCCC3)CC2)c2nn(-c3ccccc3)c(C)c12 | 3.1% | 5.5% | 3.7% | 2.8% | nt | -6.5%
Cc1ccc(NC2CCCN(C(=O)CCN3CCOCC3)C2)cc1C (centres undefined) | 13.9% | 0.7% | 8.2% | 7.1% | 18.7 | 1.5%
Cc1cccc2sc(N(CCCN(C)C)C(=O)c3sc4ccccc4c3Cl)nc12 | 23.1µM* | -42.9% | 0.0% | 2.6% | 0.0 | 16.4µM*
O=C(CCS(=O)(=O)c1ccc(Br)cc1)Nc1ccc(Cl)c(C(F)(F)F)c1 | 20.6µM* | -62.2% | ? | -12.7% | nt | ?
COCCN(Cc1ccccc1)C(=O)c1cccc(S(=O)(=O)N2CCN(c3ccc(F)cc3)CC2)c1 | 18.4µM* | -11.8% | ? | nt | -20.4 | ?
CCOC(=O)C1(C)CCCN1C(=O)c1ccc(N(C)C)cc1 (centres undefined) | -28.3% | 7.0% | 10.2% | nt | 27.0 | -4.0%
O=C(C[C@H]1C[C@H](C(=O)N2CCOCC2)[C@@]2(CCC3CCCC3)c3[nH]c4cc(-c5ccco5)ccc4c3CCN2C1=O)NCCc1ccccn1 | ? | -47.6% | ? | 5.7%[56.1 µM] | -52.0* | ?
SMILES | DT40 TDP1 no CPT | HepG2 viability | TGFb SMAD3 inh | TDP1 inh | IL-1B inflam inh | DT40 TDP1 CPT
COc1cc(NC(=O)Nc2cccc(Cl)c2)c(OC)cc1NC(=O)CN1CCCCC1 | ? | -45.7% | ? | 10.0% | -28.9 | 16.4µM*
CC1=C/C(=N\OS(=O)(=O)c2ccccc2)C(C)=CC1=O | 0.82µM* | 11.2µM* | 10µM* | 7.9% | -98.3* | 0.581µM*
CSc1ccc(S(=O)(=O)NCC(=O)OCCOc2ccccc2)cc1[N+](=O)[O-] | -2.2% | -33.2% | ? | nt | 18.9 | 10.2%
CS(=O)(=O)N1CCC(C(=O)Nc2ccccc2Br)CC1 | 5.2% | 3.7% | -1.3% | nt | -1.8 | 15.2%
O=C(N/N=C/c1c[nH]c2ccccc12)c1[nH]c2ccc(Br)cc2c1-c1ccccc1 | 3.66µM* | -106.1% | ? | -2.7% | 150.6 | 5.8µM*
CC1=CC(C)(C)NC(=S)N1C(C)c1ccccc1 (centres undefined) | ? | -16.2% | ? | nt | 60.0 | ?
O=C(c1ccco1)[C@@H]1[C@@H]2C(=O)N(c3ccc(F)cc3)C(=O)[C@@H]2C2c3ccccc3C=CN21 (some centres undefined) | nt | nt | nt | 10.0% | nt | nt
CN1C(=O)Cc2cc(S(=O)(=O)CCC(=O)Nc3ccc(Cl)c(C(F)(F)F)c3)ccc21 | ? | -7.5% | ? | 0.0% | nt | 23.1µM*
CC12CCC(=O)N1C(C(=O)Nc1nc3ccc(F)cc3s1)CS2 (centres undefined) | 10.3µM* | -14.9% | -3.4% | 0.1% | -10.0 | -15.1%
O=C(CC1N=C2c3ccccc3N=C(SCc3ccccc3F)N2C1=O)NCc1cccs1 (centres undefined) | 18.4µM* | -2.4% | 44.8% | 5.4% | nt | ?
CCN(Cc1ccc(Cl)s1)C(=O)c1cccc(OCc2c(C)noc2C)c1 | ? | -3.3% | ? | -4.4% | ? | ?
Cc1ccc(NNC(=O)c2c(C)noc2C)cc1Cl | -22.4% | -8.4% | -11.0% | 11.4% | 12.4 | -1.0%

Assay outcomes from PubChem BioAssay.
